MITF inh: human MITF inhibition, primary screen | inhibition, % at 2.6 µM | AlphaScreen MITF homodimerization, bead proximity signal | O75030 | AID 1259374 | 650,000 compounds, 0.91% hits; in the data active = inhibition above about 50%
TEAD-YAP block: TEAD-YAP interaction inhibition | HEK-TIYL cells, TEAD-Gal4/YAP UAS-luciferase luminescence | inhibition, % at 9.12 µM | 640,000 compounds, 1.4% hits | AID 1259422; in the data active = inhibition above about 32%
GPR151 ag: activators of human GPR151 | Q8TDV0 | PathHunter beta-arrestin GPR151 cells, luminescence | activation, % at 11.2 µM | 650,000 compounds, 1% hits; in the data active = activation above about 4.9%
FBW7 activator: activators of human E3 ligase FBW7. AlphaScreen FBW7–phospho-cyclin E peptide binding, activator screen. normalized activity (activation), % at 26.1 µM. AID 1259310. 650,000 compounds, 0.13% hits. Q969H0; in the data active = normalized activity above about 1.9%;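 also: purified mutant Fbw7 with reduced substrate affinity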
Target sequence (Q969H0 whole entry, looked up): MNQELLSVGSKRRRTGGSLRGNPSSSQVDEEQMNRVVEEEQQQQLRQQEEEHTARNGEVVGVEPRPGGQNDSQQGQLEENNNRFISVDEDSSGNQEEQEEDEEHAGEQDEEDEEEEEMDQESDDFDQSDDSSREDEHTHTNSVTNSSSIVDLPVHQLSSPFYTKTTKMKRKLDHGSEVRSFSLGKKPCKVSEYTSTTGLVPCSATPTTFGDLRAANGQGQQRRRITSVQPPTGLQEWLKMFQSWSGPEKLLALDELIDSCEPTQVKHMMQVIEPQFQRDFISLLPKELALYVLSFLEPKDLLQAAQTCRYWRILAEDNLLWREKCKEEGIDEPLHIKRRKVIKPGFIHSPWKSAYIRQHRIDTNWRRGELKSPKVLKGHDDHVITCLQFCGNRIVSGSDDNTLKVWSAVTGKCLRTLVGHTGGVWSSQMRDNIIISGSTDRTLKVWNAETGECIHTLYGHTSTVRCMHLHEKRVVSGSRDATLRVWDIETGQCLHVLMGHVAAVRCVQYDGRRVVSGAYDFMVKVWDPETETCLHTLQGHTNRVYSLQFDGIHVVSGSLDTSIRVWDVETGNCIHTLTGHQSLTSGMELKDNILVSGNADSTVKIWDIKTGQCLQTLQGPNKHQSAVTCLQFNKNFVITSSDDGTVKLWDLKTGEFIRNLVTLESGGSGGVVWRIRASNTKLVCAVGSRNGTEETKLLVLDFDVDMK
A number is an active result; - = inactive. In the library only some 3.4% were active in any assay of this set; here they are far more common.

SMILES | MITF inh | TEAD-YAP block | GPR151 ag | FBW7 activator
OCCNc1nc(Nc2ccncn2)nc2c1ncn2Cc1ccc(C(F)(F)F)cc1 | - | - | - | 3.1
CC(C)Cn1c2c(c(=O)[nH]c1=O)C(NC(=O)C1CCCCC1)(C(F)(F)F)C(=O)N2 (stereo unspecified) | - | - | - | -
CC(C)n1cnc2c(NCc3nc4ccccc4[nH]3)nc(Nc3ncccn3)nc21 | - | 66 | - | -
CCc1nc2ccc(Nc3nccc(-c4cncc(N5CCOCC5)c4)n3)cc2o1 | - | 34.1 | - | -
Oc1ccc(-c2nc(-c3ccc(Br)cc3)no2)cc1 | - | 50 | - | -
CCN(CC)c1nc(Nc2cc(OC)c(OC)c(OC)c2)nc(Nc2cc(OC)c(OC)c(OC)c2)n1 | - | - | - | -
C=CCNCCCOc1ccc(C)cc1[N+](=O)[O-] | - | - | - | -
COc1ccc(C(=O)Nc2cnc3ccccc3c2)cc1 | - | 84.5 | - | -
COc1ccc(Cl)cc1NC(=S)N(Cc1cccs1)C1CCCC1 | - | - | - | -
COc1cc(OC)c(CN2CCC(N3CCCCC3)CC2)cc1Br | - | - | - | -
O=C(Nc1ccc(N2CCOCC2)cc1)c1ccco1 | - | 62.4 | - | -
Cc1ccc(NC(=O)Nc2nnc(COc3ccc([N+](=O)[O-])cc3)s2)cc1 | - | - | - | -
CN(Cc1ccccc1)c1ccnc2c(-c3cccc(CO)c3)cnn12 | - | 76 | - | -
Cc1ccc(CCNC(=O)C2CC(=O)N(C3CCCC3)C2)cc1 (stereo unspecified) | - | - | - | -
O=C(N/N=C/c1ccccc1O)c1ccc(CN2CCOCC2)cc1 | - | - | - | -
Oc1ccc(-c2cnc3ccccc3n2)cc1 | - | 52 | - | -
COc1cc(/C=C/C(=O)Nc2ccc(S(=O)(=O)N3CCCCC3c3cccnc3)cc2)cc(OC)c1OC (stereo unspecified) | - | 56 | - | -
Cn1c(SCCC(=O)O)nnc1-c1cccc([N+](=O)[O-])c1 | - | - | - | -
Cc1ccc(-n2ncc3c(N4CCCC4)ncnc32)cc1 | - | 48 | - | -
CC1=NN(c2cccc(C(=O)O)c2)C(=O)/C1=C\c1ccc(-c2cccc(C(=O)O)c2)o1 | 62 | - | - | -
Cn1ccc(-c2ccccc2Nc2ccnc(Nc3ccc(N4CCOCC4)cc3)c2)n1 | - | 46.9 | - | -
COc1ccc(N(/C=C2\Sc3ccccc3C2=O)C(=O)c2cccc(Cl)c2)cc1 | - | 51 | - | -
CC(C)(O)C#Cc1ccc(CN2CCC3(CC2)CC3C(=O)NCc2ccco2)cc1 (stereo unspecified) | - | - | - | -
CC(C)(C)c1ccc(C(=O)Nc2ccccn2)cc1 | - | 84 | - | -
O=C(Oc1ccc(OC(=O)c2cccc(S(=O)(=O)N3CCOCC3)c2)cc1)c1cccc(S(=O)(=O)N2CCOCC2)c1 | - | - | - | -
SMILES | MITF inh | TEAD-YAP block | GPR151 ag | FBW7 activator
Cc1ccccc1Oc1nc2c(C)cccn2c(=O)c1/C=C(\C#N)C(=O)NC1CCCC1 | - | - | - | -
Cc1ccc2oc(-c3ccc(N4CCC(C)CC4)c([N+](=O)[O-])c3)nc2c1 | - | 93 | - | -
CC(C)Cc1cc(C(=O)Nc2cccc(O)c2)no1 | - | 86.7 | - | -
S=c1[nH]nc(-c2ccncc2)n1/N=C/c1ccc(Br)cc1 | - | - | - | -
c1ccc2[nH]c(-c3cc(-c4cc(-c5nc6ccccc6[nH]5)c5ccccc5n4)nc4ccccc34)nc2c1 | - | 82.0 | - | -
Cc1ncc2c(NCCc3ccccc3)nc3ccccc3n12 | - | - | - | -
Cc1cccc(OCC(=O)N(CCn2cccn2)c2nc3c(F)cccc3s2)c1 | - | 42.9 | - | -
CCc1ccc(-n2c(C)cc(/C=C3/C(=N)N4C=CSC4=NC3=O)c2C)cc1 | - | - | - | -
C=CCNC(=O)/C(C#N)=C/C=C/c1ccccc1 | - | - | - | -
CN(C)CCNCCOCCOc1ccccc1-c1ccccc1 | - | - | - | -
CC[C@H](C)[C@@H]1NC(=O)[C@H]2CN(S(=O)(=O)c3ccc4ccccc4c3)CCN2C1=O | - | - | - | -
O=C(N/N=C\c1cc(Cl)ccc1O)c1cccs1 | - | 43 | - | -
Nc1nc(CSc2nnc(-c3cccc(Br)c3)o2)nc(Nc2ccccc2)n1 | - | - | - | -
COc1cc(CN2CCN(c3ccccc3C)CC2)cc(OC)c1OC | - | - | - | -
CCOc1ccc2c(c1)-c1c(ssc1=S)C(C)(C)N2C(=O)C(Cc1ccccc1)N1C(=O)c2ccccc2C1=O (stereo unspecified) | - | - | - | -
COc1ccc(CCN2C(=O)c3ccc(Oc4ccc([N+](=O)[O-])cc4)cc3C2=O)cc1OC | - | - | - | -
Cc1ccc(NC(=S)N(Cc2ccccc2)Cc2cccs2)cc1Cl | - | 36 | - | -
N#Cc1c(N)nc2sc(C(N)=O)c(N)c2c1-c1cccs1 | - | 42.1 | - | -
Cc1cccn2cc(-c3ccc(NC(=O)CC(C)C)cc3)nc12 | - | - | - | -
Fc1cc(-c2ccnc(Nc3ccc(-n4cnc(C(F)(F)F)n4)cc3)n2)cc(N2CCNCC2)c1 | - | 39.1 | - | -
COc1ccc(-n2nc(C(=O)NCC(=O)N3CCCC3)c3ccccc3c2=O)cc1 | - | - | - | -
CC(C)c1ccccc1C=NCC(=O)O | - | - | - | 2.2
CC(=O)Nc1ccc(NC(=O)c2cnc(N3CCN(Cc4ccc5c(c4)OCO5)CC3)s2)cc1 | - | 42.4 | - | -
Cc1nc(NC(=O)CSc2nnc(-c3ccc(F)cc3)o2)sc1C | - | - | - | -
COc1ccc(C(=O)Nn2c(C3CC3)nc3ccccc3c2=O)cc1 | - | - | - | -
SMILES | MITF inh | TEAD-YAP block | GPR151 ag | FBW7 activator
CCN1/C(=C/c2ccc3ccccc3[n+]2CC)Sc2c1ccc1ccccc21 | - | 87 | - | -
Cc1cc(C(=O)COC(=O)C2=COCCO2)c(C)n1Cc1cccs1 | - | 62 | - | -
C=CC(C)Sc1nc2c(c(=O)[nH]c(=O)n2C)n1CCOC (stereo unspecified) | - | - | - | -
O=C(O)c1ccc2c(c1)C1C=CCC1C(c1ccncc1)N2 (stereo unspecified) | 56 | - | - | -
CC1(C)CC(=O)C(C(C2=C(O)CC(C)(C)CC2=O)c2ccccc2O)C(=O)C1 (stereo unspecified) | - | - | - | -
CNCCOc1ccc(C(C)(C)C)cc1Cl | - | - | - | -
NC(=O)c1ccc2c(c1)CC(c1nc3ccc(-c4ccnc(N)n4)cc3[nH]1)CO2 (stereo unspecified) | - | - | - | -
O=C(Nc1ccc2oc(-c3ccccc3Cl)nc2c1)c1cc([N+](=O)[O-])ccc1Cl | - | - | - | -
COc1ccc(-c2cc(C(F)(F)F)n3ncc(C(=O)N4CCN(c5ccccc5OC)CC4)c3n2)cc1OC | - | - | - | -
Cc1cccc(NC(=O)C2C3C=CC4(O3)C2C(=O)N(Cc2ccccc2Cl)C4C(=O)NC2CCCC(C)C2C)c1 (stereo unspecified) | - | - | - | -
Cc1nc2c(-c3ccccc3)c(C)nn2c(C)c1CC(=O)NC1CCCC1 | - | - | - | -
COc1ccc(NS(=O)(=O)c2cc(NC(=O)CNC(C)=O)ccc2N2CCCC2)cc1 | - | 39 | - | -

From PubChem BioAssay
